Source: PubChem
TTR transcr act: TTR transcription activation, primary screen; SH-SY5Y TTR promoter Gaussia luciferase, luminescence; 100% = recombinant luciferase protein wells; activation, % at 16.7 µM; 1.3% of 92,000 active; AID 1117267;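 active = activation above the mean of all tested compounds plus 3 SD, cut at about 9.5% in these data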;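 also: cells exposed to compounds for one day before reading; 0% = median of all test compound wells on the plate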
HuH7 TTR inh: decreases TTR transcription in HuH7 cells in activator counter-screen; shares compounds with TTR transcr act; HuH7 TTR promoter-Gaussia luciferase reporter, luminescence; inhibition, % at 16.7 µM; 4% of 1,100 active; AID 1117279;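 active = average inhibition above the solvent-only control wells' mean plus 3 SD, cut at about 15% in these data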;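 also: 0% = cells with DMSO only and 100% = cells with inhibitor control FD; inhibitors lower well luminescence so higher value means more inhibition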
TTR up confirm: confirmation of human transthyretin transcription activators; shares compounds with TTR transcr act; SHSY5Y TTR promoter Gaussia luciferase, luminescence; 100% = purified Lucia enzyme wells, no cells; activation, % at 16.7 µM; 1,100 tested, under 10 active; AID 1117280;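 active = mean activation above a set limit taken from the earlier primary screen, cut at about 11% in these data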;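 also: 0% = DMSO-treated cells and 100% = recombinant Lucia luciferase without cells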
Active calls of the source: *. The sample as a whole holds a higher share of hits than the screen did.

SMILES | TTR transcr act | others
CCc1ccccc1NC(=O)[C@@H]1CCCN1S(=O)(=O)c1cccc2cccnc12 | 1
O=C(CCCCCN1C(=O)[C@@H]2Cc3ccccc3CN2C1=O)Nc1cccc(F)c1 | -3
O=C(Nc1ccccc1Oc1ccccc1)NC1CCCCN(Cc2ccc(Cl)cc2)C1=O (stereo not given) | 2
O=C(OCC#CCSc1nnc(-c2ccc(Cl)cc2)o1)c1ccc(F)cc1 | 1
CCC(=O)Nc1ccc(Cl)cc1C(=O)c1ccc[nH]1 | 0
CCOC(=O)[C@@]12CCC3=C1N(CCC3)C(=O)[C@H](CC(=O)N1CCCCC1)C2 | 0
CC(C)=CC([C@]12C[C@H](CO)N[C@@H]1Nc1ccccc12)S(=O)(=O)c1ccccc1 (stereo not given in full) | 0
O=C(NCC1CCCO1)c1ccc2c(=O)n(-c3ccc(F)cc3)c(=S)[nH]c2c1 (stereo not given) | 12* | HuH7 TTR inh=-11;TTR up confirm=-1
C[C@@H]1Cc2cc(O)c(O)c(O)c2C(=O)O1 | 2
COCC(=O)N(c1ccc(C(C)(C)C)cc1)C(C(=O)NC(C)(C)C)c1cccnc1 (stereo not given) | 2
CCc1ccccc1NC(=O)C1CCCN1S(=O)(=O)c1ccc2c(c1)n(C)c(=O)c(=O)n2C (stereo not given) | 18* | HuH7 TTR inh=-15;TTR up confirm=0
COc1cc(Cl)c(CN2CCC(CCC(=O)NC3CC3)CC2)cc1OC | 1
CC(C)Cn1cnc2c1c(=O)n(CC(=O)N(C)C)c(=O)n2Cc1ccccc1 | 0
Cc1nc2sc(C(c3cccc(F)c3)N3CCCCC3)c(O)n2n1 (stereo not given) | 10* | HuH7 TTR inh=-3;TTR up confirm=0
COc1ccc(C(C)n2c(C)c3c(C)nnc(C)c3c2C)cc1 (stereo not given) | 9.8* | HuH7 TTR inh=-9;TTR up confirm=1
COC(=O)c1cc(COC(=O)c2cccnc2SC)oc1C | 41*
CCn1c(SCC(=O)Nc2ccc(C)cc2)nnc1-c1ccccn1 | 0
O=C(NC1CCN(Cc2ccccc2)CC1)c1ccccc1OCc1ccccc1 | -3
COC(=O)[C@@]12CCCCC=C1N(CCc1ccc(Cl)cc1)C(=O)[C@H]2CC(=O)NCC12CC3CC(CC(C3)C1)C2 | -1
CC(=O)Nc1sc2c(c1-c1nc3ccccc3s1)CCN(C(C)C)CC2 | 3
CCC[C@H]1[C@@H](NC(=O)c2cccc(Cl)c2)CC[C@@]23CCCN2C(=O)CCC[C@@H]13 | 0
CCOC(=O)C1=C(c2ccccc2)OC(N)=C(C#N)C1c1ccco1 (stereo not given) | 13* | HuH7 TTR inh=-4;TTR up confirm=0
CCOC(=O)[C@]12CCCC=C1N(Cc1ccc(OC)cc1)C(=O)[C@@H]2CC(=O)NCC12CC3CC(CC(C3)C1)C2 | 0
CN1CCN(c2nc(-c3cccs3)nc3ccccc23)CC1 | -1
Cc1cc(C)c(C(=O)C[n+]2cccc(C(N)=O)c2)c(C)c1 | 14* | HuH7 TTR inh=-9;TTR up confirm=0
SMILES | TTR transcr act | others
CCN(CC)C(=O)Cn1c2ccccc2c2nc3n(c(=O)c21)CCS3 | -1
CCOC(=O)N1CCN(C(=O)C[C@H]2C[C@@]3(C(=O)OC)C(=C[C@H](C4CCCC4)O[C@@H]3C)N(Cc3ccco3)C2=O)CC1 | 1
C#CCOCCOCCOCCNc1nc(N2CCN(C(=O)[C@H](CCC(=O)O)n3cc([C@@H](N)CC(N)=O)nn3)CC2)nc(N2CCN(C(=O)[C@H](CCC(=O)O)n3cc([C@@H](N)CC(N)=O)nn3)CC2)n1 | 0
Cc1ccc2cccc(OCC(=O)N(C)CC(=O)Nc3ccc(F)cc3)c2n1 | 4
CCOC(=O)c1ccc(NC(=O)CSc2nc(SC)ns2)cc1 | -3
C[C@@H](NC(=O)c1nc[nH]c1C(=O)NCC(=O)OC(C)(C)C)c1ccccc1 | 4
Cc1cc(C)c(CN2CCN(C(=O)Cn3cc(C)c(=O)[nH]c3=O)CC2)c(C)c1 | -1
CN(C)Cc1cn(CC[C@@H]2CC[C@@H](NC(=O)Nc3ccccc3F)[C@@H](CO)O2)nn1 | -2
O=C(NCCc1c[nH]c2ccccc12)OCc1cn(-c2cccc(Cl)c2)nn1 | 0
COC(=O)[C@@]1(C)[C@H]2C(=O)N(Cc3ccccc3)C(=O)[C@H]2[C@H]2CN=C(SCc3ccccc3)N21 | 2
O=C(O)CCN1C(=O)/C(=C/c2ccc(F)cc2F)SC1=S | -1
O=C(Nc1ccc2c(c1)OCO2)OC1CC2CC1[C@H]1CCCCN1[C@H]2Cc1ccccc1 (stereo not given in full) | 0
O=C(NC(=S)Nc1ccc2ncccc2c1)c1ccccc1 | -1
CCC[C@H]1[C@@H](NCC2CCCCC2)CC[C@@]23CCCN2C(=O)CCC[C@@H]13 | 2
CCCCNC(=O)C[C@H]1C[C@@]2(C(=O)OC)C(=C[C@H](C(C)C)O[C@@H]2C2CC2)N(Cc2ccc(Cl)cc2Cl)C1=O | 0
Nc1[nH]c(C(=O)c2ccccc2)c(-c2cccnc2)c1C(=O)NCCc1c[nH]c2ccccc12 | -1
C[C@H]1C2CC(OC(=O)Nc3cccc(Cl)c3)C(C2)[C@H]2CCCCN21 (stereo not given in full) | -2
COc1ccc2c(c1)OCC(O)(c1ccccc1)C2=O (stereo not given) | 38* | HuH7 TTR inh=-7;TTR up confirm=2
COC(=O)[C@]12C[C@H](CC(=O)N3CCSCC3)C(=O)N(Cc3ccco3)C1=C[C@H](COCc1ccccc1)O[C@@H]2C | -1
Cc1ccc(S(=O)(=O)N(C)C[C@@H]2Oc3ccc(NC(=O)Cn4cnnn4)cc3C(=O)N([C@@H](C)CO)C[C@H]2C)cc1 | 21* | HuH7 TTR inh=-12;TTR up confirm=-1
Nc1nnc(CCS(=O)(=O)c2cc(Cl)ccc2Cl)s1 | 23* | HuH7 TTR inh=-8;TTR up confirm=-1
COc1ccc(-c2[nH]c(-c3ccc(SC)cc3)nc2SCC(=O)Nc2nccs2)cc1 | -1
CC1(c2ccc(OC(F)F)cc2)NC(=O)N(CC(=O)Nc2ccc3c(c2)OCO3)C1=O (stereo not given) | -2
CCOc1ccc(N2C(=O)CC(Sc3nc(C)cc(C)c3C#N)C2=O)cc1 (stereo not given) | 0
COc1cc(C(=O)OCC(=O)NCc2ccc(F)cc2)cc(NC(=O)c2cccs2)c1OC | -2
SMILES | TTR transcr act | others
CC(c1ccccc1)N1CC[C@H]2C=CC[C@@H](C(=O)Nc3ccc(F)c(F)c3)[C@H]2C1=O (stereo not given in full) | -1
CCCN1CNc2c(c(=O)[nH]c(=S)n2CCc2c(Cl)cccc2Cl)C1 | 0
CCC(C)[C@H](NC(=O)[C@@H]1CSC2c3ccccc3C(=O)N21)C(=O)NC1CCCC1 (stereo not given in full) | -1
CCC(CC)c1nnc(NC(=O)CCN2C(=O)c3ccccc3C2=O)s1 | 15* | HuH7 TTR inh=-18;TTR up confirm=0
O=C(CNC(=O)c1ccccc1F)NCCc1ccc(Cl)cc1Cl | 3
CCOC(=O)/C=C/C(=O)Nc1ccc(S(=O)(=O)Nc2cc(OC)nc(OC)n2)cc1 | 0
Cc1ccc(S(=O)(=O)N/N=C/c2cccc(OC3CSC3)c2)cc1 | 0
Cc1ccc(S(=O)(=O)N2[C@@H](c3ccccc3F)C(C(=O)O)=CC[C@H]2c2cccs2)cc1 | 13* | HuH7 TTR inh=-1;TTR up confirm=2
O=C(C1CCN(c2nc(-c3ccc(Br)cc3)cs2)CC1)N1CCNCC1 | 2
O=C(NCc1ccncc1)[C@@H]1CCCN1C(=O)[C@H]1CCCN1C(=O)c1cccc2ccccc12 | 0
Cc1ccc(CN[C@@H]2CC[C@@]34CCCN3C(=O)CCC[C@H]4C2)o1 | 0
O=C(Nc1ccc2c(c1)OCO2)c1ccc(Br)o1 | -2
CCOc1ccc(-c2nc(CSCC(=O)NC3CCC3)c(C)o2)cc1 | -2
